# Experimental data published in PubChem BioAssay AID1159580 (chemical genetic matrix, 2015).
# “And” between values parts separate entries of the source, which are not always exact repeats. Equal entries are not always repeated. The campaign covered roughly 5,500 compounds. About 2,000 (36%) were called active. About 18% were inconclusive and are not listed. Rule as the data show it: active = normalized growth mostly below about 0.91 (no sharp cut-off); inconclusive = no clear call, values can overlap the other calls; inactive = mostly above about 0.92. This is one part of the list. Some structures have more than one record in an assay (separate samples or runs), and their calls can disagree.
# Assay: chemical genetic growth profiling, strain panel (AID 1159580);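 also: tested at 20 µM; growth read once vehicle control cultures reached saturation at 30 °C; 1 = growth at the plate median or of vehicle wells; lower values mean less growth of the strain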
# Conditions: S. cerevisiae deletion strains, growth OD
# [1] = locus YHR030C, strain SLT2, stronger effect = lower value
# [2] = locus YHR079C, strain IRE1, stronger effect = lower value
# [3] = locus YJL095W, strain BCK1, stronger effect = lower value
# [4] = locus YJR066W, strain TOR1, stronger effect = lower value
# [5] = locus YLR113W, strain HOG1, stronger effect = lower value
# [6] = locus YNL183C, strain NPR1, stronger effect = lower value
# [7] = locus YOR231W, strain MKK1, stronger effect = lower value
# [8] = locus YPL256C, strain CLN2, stronger effect = lower value
smiles,measurement,setting,value
COc1ccc(-c2coc3cc(OC)ccc3c2=O)cc1,normalized growth,"locus YAL013W, strain DEP1, stronger effect = lower value",0.933 (inactive)
same,normalized growth,"locus YBR021W, strain FUR4, stronger effect = lower value",1.02 (inactive)
same,normalized growth,"locus YBR229C, strain ROT2, stronger effect = lower value",0.908 (active)
same,normalized growth,"locus YCL029C, strain bik1, stronger effect = lower value",0.929 (inactive)
same,normalized growth,"locus YDL035C, strain GPR1, stronger effect = lower value",0.905 (inactive)
same,normalized growth,"locus YDL074C, strain BRE1, stronger effect = lower value",0.839 (inactive)
same,normalized growth,"locus YDL101C, strain DUN1, stronger effect = lower value",0.891 (active)
same,normalized growth,"locus YDL185W, strain tfp1, stronger effect = lower value",0.896 (active)
same,normalized growth,"locus YDL192W, strain arf1, stronger effect = lower value",0.898 (active)
same,normalized growth,"locus YDR101C, strain arx1, stronger effect = lower value",0.92 (inactive)
same,normalized growth,"locus YDR150W, strain NUM1, stronger effect = lower value",0.94 (inactive)
same,normalized growth,"locus YDR162C, strain NBP2, stronger effect = lower value",0.607 (active)
same,normalized growth,"locus YDR318W, strain mcm21, stronger effect = lower value",0.912 (active)
same,normalized growth,"locus YDR388W, stronger effect = lower value",0.92 (active)
same,normalized growth,"locus YDR502C, strain sam2, stronger effect = lower value",0.907 (active)
same,normalized growth,"locus YEL061C, strain CIN8, stronger effect = lower value",0.917 (active)
same,normalized growth,"locus YER110C, stronger effect = lower value",0.907 (inactive)
same,normalized growth,"locus YER155C, strain BEM2, stronger effect = lower value",1.01 (inactive)
same,normalized growth,"locus YER167W, strain BCK2, stronger effect = lower value",0.906 (inactive)
same,normalized growth,"locus YGL078C, strain dbp3, stronger effect = lower value",0.936 (inactive)
same,normalized growth,"locus YGL086W, strain mad1, stronger effect = lower value",0.906 (active)
same,normalized growth,"locus YGL248W, strain PDE1, stronger effect = lower value",0.876 (active)
same,normalized growth,"locus YGR078C, strain PAC10, stronger effect = lower value",0.811 (active)
same,normalized growth,"locus YGR135W, strain pre9, stronger effect = lower value",0.89 (active)
same,normalized growth,"locus YGR252W, strain gcn5, stronger effect = lower value",0.851 (inactive)
same,normalized growth,[1],0.973 (inactive) and 0.882 (active)
same,normalized growth,"locus YHR079C, strain IRE1 (second series), stronger effect = lower value",0.922 (active)
same,normalized growth,[2],0.976 (inactive)
same,normalized growth,"locus YHR094C, strain hxt1, stronger effect = lower value",0.949 (inactive)
same,normalized growth,"locus YHR129C, strain ARP1, stronger effect = lower value",0.915 (active)
same,normalized growth,"locus YHR200W, strain rpn10, stronger effect = lower value",0.906 (active)
same,normalized growth,"locus YIL066C, strain RNR3, stronger effect = lower value",0.807 (active)
same,normalized growth,"locus YIL073C, strain SPO22, stronger effect = lower value",0.783 (inactive)
same,normalized growth,"locus YIL125W, strain kgd1, stronger effect = lower value",0.941 (inactive)
same,normalized growth,"locus YIR030C, strain dcg1, stronger effect = lower value",0.931 (inactive)
same,normalized growth,[3],0.983 (inactive) and 0.669 (active)
same,normalized growth,"locus YJL134W, strain LCB3, stronger effect = lower value",0.941 (inactive)
same,normalized growth,"locus YJL168C, strain set2, stronger effect = lower value",0.936 (inactive)
same,normalized growth,"locus YJL187C, strain SWE1 (second series), stronger effect = lower value",0.891 (inactive)
same,normalized growth,"locus YJR043C, strain POL32, stronger effect = lower value",0.885 (inactive)
same,normalized growth,[4],0.9 (inactive)
same,normalized growth,"locus YJR075W, strain HOC1, stronger effect = lower value",0.913 (inactive)
same,normalized growth,"locus YKL009W, strain mrt4, stronger effect = lower value",0.92 (inactive)
same,normalized growth,"locus YKL068W, stronger effect = lower value",0.93 (active)
same,normalized growth,"locus YKL085W, strain MDH1 (second series), stronger effect = lower value",0.928 (active)
same,normalized growth,"locus YKL085W, strain MDH1, stronger effect = lower value",0.928 (active)
same,normalized growth,"locus YKL190W, strain CNB1, stronger effect = lower value",0.933 (inactive)
same,normalized growth,"locus YKR001C, strain vps1, stronger effect = lower value",0.644 (active)
same,normalized growth,"locus YLR039C, strain RIC1, stronger effect = lower value",0.48 (active)
same,normalized growth,"locus YLR058C, strain SHM2, stronger effect = lower value",0.906 (inactive)
same,normalized growth,"locus YLR102C, strain apc9, stronger effect = lower value",0.941 (inactive)
same,normalized growth,[5],0.984 (inactive)
same,normalized growth,"locus YLR262C, strain YPT6, stronger effect = lower value",0.468 (active)
same,normalized growth,"locus YLR268W, strain sec22, stronger effect = lower value",0.919 (inactive)
same,normalized growth,"locus YLR330W, strain CHS5, stronger effect = lower value",0.874 (active)
same,normalized growth,"locus YLR342W, strain FKS1 (second series), stronger effect = lower value",0.763 (active)
same,normalized growth,"locus YLR371W, strain rom2, stronger effect = lower value",0.933 (inactive)
same,normalized growth,"locus YLR418C, strain cdc73, stronger effect = lower value",0.736 (active)
same,normalized growth,"locus YML016C, strain PPZ1, stronger effect = lower value",0.922 (inactive)
same,normalized growth,"locus YML032C, strain rad52, stronger effect = lower value",0.942 (inactive)
same,normalized growth,"locus YML124C, strain tub3, stronger effect = lower value",0.925 (active)
same,normalized growth,"locus YMR078C, strain ctf18, stronger effect = lower value",0.929 (inactive)
same,normalized growth,"locus YMR223W, strain ubp8, stronger effect = lower value",0.911 (inactive)
same,normalized growth,"locus YMR263W, strain SAP30, stronger effect = lower value",0.898 (inactive)
same,normalized growth,"locus YMR307W, strain GAS1, stronger effect = lower value",0.658 (inactive)
same,normalized growth,"locus YNL067W, strain RPL9B, stronger effect = lower value",0.886 (inactive)
same,normalized growth,[6],0.921 (inactive)
same,normalized growth,"locus YNL233W, strain BNI4, stronger effect = lower value",0.888 (inactive)
same,normalized growth,"locus YNL250W, strain rad50, stronger effect = lower value",0.943 (inactive)
same,normalized growth,"locus YNL271C, strain bni1, stronger effect = lower value",0.918 (active)
same,normalized growth,"locus YNL298W, strain CLA4, stronger effect = lower value",0.906 (active)
same,normalized growth,"locus YNL307C, strain MCK1, stronger effect = lower value",0.543 (active)
same,normalized growth,"locus YNL322C, strain KRE1, stronger effect = lower value",0.936 (inactive)
same,normalized growth,"locus YNR052C, strain pop2, stronger effect = lower value",0.928 (inactive)
same,normalized growth,"locus YOL006C, strain TOP1, stronger effect = lower value",0.589 (inactive)
same,normalized growth,"locus YOL012C, strain htz1",0.966 (inactive)
same,normalized growth,"locus YOL147C, strain pex11, stronger effect = lower value",0.922 (active)
same,normalized growth,"locus YOR061W, strain CKA2, stronger effect = lower value",0.899 (inactive)
same,normalized growth,"locus YOR069W, strain VPS5, stronger effect = lower value",0.937 (inactive)
same,normalized growth,"locus YOR136W, strain idh2, stronger effect = lower value",0.971 (inactive)
same,normalized growth,"locus YOR144C, strain elg1, stronger effect = lower value",0.937 (inactive)
same,normalized growth,"locus YOR184W, strain ser1, stronger effect = lower value",0.783 (active)
same,normalized growth,[7],0.982 (inactive)
same,normalized growth,"locus YOR316C, strain cot1, stronger effect = lower value",0.928 (inactive)
same,normalized growth,"locus YPL055C, strain LGE1, stronger effect = lower value",0.836 (inactive)
same,normalized growth,[8],0.968 (inactive)
same,normalized growth,"locus YPR119W, strain clb2, stronger effect = lower value",0.947 (inactive)
same,normalized growth,"locus YPR141C, strain kar3, stronger effect = lower value",0.921 (inactive)
same,normalized growth,"locus YPR163C, strain tif3, stronger effect = lower value",0.772 (active)
same,normalized growth,"locus YPR167C, strain met16, stronger effect = lower value",0.943 (inactive)
same,normalized growth,"strain wtn01, stronger effect = lower value",0.91 (inactive)
COc1ccc2c(=O)c(-c3ccc(O)cc3)coc2c1,normalized growth,[1],0.966 (inactive)
same,normalized growth,[2],0.939 (inactive)
same,normalized growth,[3],0.962 (inactive)
same,normalized growth,[4],0.918 (inactive)
same,normalized growth,[5],0.955 (inactive)
same,normalized growth,[6],0.918 (inactive)
same,normalized growth,[7],0.942 (inactive)
same,normalized growth,[8],0.925 (inactive)
